Experimental findings from PubChem BioAssay (EPA / NIEHS) are described below.

Calls of active or inactive are those of the source. The calls were made as follows: active = hit-call score of the fitted dose curve at least 0.9, where 1 is the maximum; inactive = score below 0.9.

Conditions in all cases: mRNA level, 48 h; actives raise or lower the signal
Read-out in assay [1]: Apolipoprotein A-V (APOA5) gene, APOA5 (gene 116519)
Nature of the assay: LTEA_HepaRG_APOA5: Life Technologies and Expression Analysis (LTEA) Assay for Apolipoprotein A-V (APOA5) gene using HepaRG (AID 2283474). The procedure, abridged: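 Concentration-response of APOA5 expression in HepaRG: eight half-log doses to 100 uM, 48 h, qRT-PCR normalized to ACTB/GAPDH/POLR2A, bidirectional fitting with 0.5% DMSO as baseline.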

Read-out in assay [2]: Apoptosis regulator Bcl-2 (Homo sapiens) (UniProt P10415)
Nature of the assay: LTEA_HepaRG_BCL2: Life Technologies and Expression Analysis (LTEA) Assay for Bcl-2 gene using HepaRG (AID 2283475). The procedure, abridged: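 Differentiated HepaRG cells in serum-free induction medium were exposed for 48 h to eight half-log concentrations up to 100 uM in 0.5% DMSO, in duplicate. BCL2 mRNA was quantified by TaqMan qRT-PCR normalised to ACTB, GAPDH and POLR2A, with bidirectional fitting versus DMSO.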

Read-out in assay [3]: Bcl-2 (BID) gene, BID (gene 637)
In words: LTEA_HepaRG_BID: Life Technologies and Expression Analysis (LTEA) Assay for Bcl-2 (BID) gene using HepaRG (AID 2283476). The procedure, abridged:
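Differentiated HepaRG cells in serum-free induction medium were exposed in duplicate for 48 h to eight half-log concentrations up to 100 uM in 0.5% DMSO. BID mRNA was quantified by qRT-PCR, normalized to ACTB, GAPDH and POLR2A.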

Read-out in a further assay: Caspase-3 (Homo sapiens) (UniProt P42574)
In words: LTEA_HepaRG_CASP3: Life Technologies and Expression Analysis (LTEA) Assay for cysteine-aspartic acid protease (CASP3) using HepaRG (AID 2283477). The procedure, abridged: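 Transcript-level assay: CASP3 mRNA in human HepaRG after 48 h treatment, eight half-log concentrations from 100 uM in 0.5% DMSO, quantified by qRT-PCR.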

Read-out in assay [4]: Cytochrome P450 (CYP24A1), CYP24A1 (gene 1591)
In words: LTEA_HepaRG_CYP24A1: Life Technologies and Expression Analysis (LTEA) Assay for Cytochrome P450 (CYP24A1) using HepaRG (AID 2283478). The procedure, abridged:
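Gene expression of CYP24A1 by TaqMan qRT-PCR in HepaRG after 48 h treatment, highest concentration 100 uM; activity fitted in both directions relative to DMSO vehicle.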

Read-out in assay [5]: Cytochrome P450 (CYP1A2), CYP1A2 (gene 1544)
Nature of the assay: LTEA_HepaRG_CYP1A2: Life Technologies and Expression Analysis (LTEA) Assay for Cytochrome P450 (CYP1A2) using HepaRG (AID 2283479). The procedure, abridged:
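In duplicate wells, HepaRG cultures maintained in 0.5% DMSO were treated 48 h across an 8-point, half-log series topping at 100 uM; phenobarbital (1 mM) served as induction control. Expression was read by qRT-PCR.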

Read-out in assay [6]: cysteine-aspartic acid protease (CASP8), CASP8 (gene 841)
Nature of the assay: LTEA_HepaRG_CASP8: Life Technologies and Expression Analysis (LTEA) Assay for cysteine-aspartic acid protease (CASP8) using HepaRG (AID 2283480). The procedure, abridged: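 HepaRG, 48 h exposure, duplicate wells; 8 conc, half-log from 100 uM, 0.5% DMSO. Serum-free induction medium. CASP8 mRNA by TaqMan qRT-PCR, norm. ACTB/GAPDH/POLR2A; gain/loss fitted vs DMSO.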

Read-out in assay [7]: Cytochrome P450 (CYP2B6), CYP2B6 (gene 1555)
Nature of the assay: LTEA_HepaRG_CYP2B6: Life Technologies and Expression Analysis (LTEA) Assay for Cytochrome P450 (CYP2B6) using HepaRG (AID 2283481). The procedure, abridged:
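Human HepaRG, 48 h dosing, 0.5% DMSO vehicle, top dose 100 uM. CYP2B6 transcript by qRT-PCR, housekeeping-normalized, bidirectional curve fit.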

Read-out in assay [8]: Cytochrome P450 2C19 (Homo sapiens) (UniProt P33261)
Nature of the assay: LTEA_HepaRG_CYP2C19: Life Technologies and Expression Analysis (LTEA) Assay for CYP2C19 using HepaRG (AID 2283482). The procedure, abridged: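 Endpoint: CYP2C19 mRNA change, bidirectional fit vs 0.5% DMSO. Cells: HepaRG, 48 h exposure, eight-point series topping at 100 uM. Quantitation: qRT-PCR normalized to ACTB, GAPDH, POLR2A.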

Read-out in another assay: CYP2C8 (gene 1558)
Nature of the assay: LTEA_HepaRG_CYP2C8: Life Technologies and Expression Analysis (LTEA) Assay for CYP2C8 using HepaRG (AID 2283483). The procedure, abridged: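 CYP2C8 mRNA induction or loss, by qRT-PCR normalized to ACTB/GAPDH/POLR2A, is read in HepaRG cells after 48 h treatment. Concentrations run from 100 uM down in half-log dilutions, with 0.5% DMSO as vehicle and baseline.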

Read-out in a further assay: CYP2C9 (gene 1559)
In words: LTEA_HepaRG_CYP2C9: Life Technologies and Expression Analysis (LTEA) Assay for CYP2C9 using HepaRG (AID 2283484). The procedure, abridged:
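Cells plated 48 h, switched to serum-free induction medium, then treated in duplicate for 48 h at eight concentrations (max 100 uM, 0.5% DMSO). RNA then analysed by qRT-PCR for CYP2C9; curves fitted in both directions relative to DMSO.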

Read-out in a further assay: CYP2E1 (gene 1571)
Nature of the assay: LTEA_HepaRG_CYP2E1: Life Technologies and Expression Analysis (LTEA) Assay for CYP2E1 using HepaRG (AID 2283485). The procedure, abridged: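 HepaRG cells in serum-free induction medium exposed 48 h to test chemicals, 8 half-log concentrations up to 100 uM in 0.5% DMSO, duplicate. CYP2E1 mRNA by qRT-PCR, normalized to ACTB, GAPDH, POLR2A; bidirectional fit versus DMSO.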

Read-out in another assay: CYP4A11 (gene 1579)
In words: LTEA_HepaRG_CYP4A11: Life Technologies and Expression Analysis (LTEA) Assay for CYP4A11 using HepaRG (AID 2283486). The procedure, abridged:
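Human hepatic HepaRG cultures receive duplicate 48 h exposures across a concentration-response series topping at 100 uM. Expression changes in CYP4A11 are measured by qRT-PCR relative to DMSO controls.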

Read-out in assay [9]: Cytochrome P450 3A4 (Homo sapiens) (UniProt P08684)
Nature of the assay: LTEA_HepaRG_CYP3A4: Life Technologies and Expression Analysis (LTEA) Assay for CYP3A4 using HepaRG (AID 2283487). The procedure, abridged: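 Differentiated HepaRG cells, plated 48 h, then dosed 48 h in serum-free induction medium with 0.5% DMSO, 8 half-log concentrations up to 100 uM, duplicate. CYP3A4 mRNA by qRT-PCR, normalized to ACTB/GAPDH/POLR2A; bidirectional fit versus DMSO.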

Read-out in assay [10]: DNA damage-inducible transcript 3 (DDIT3), DDIT3 (gene 1649)
In words: LTEA_HepaRG_DDIT3: Life Technologies and Expression Analysis (LTEA) Assay for DNA damage-inducible transcript 3 (DDIT3) using HepaRG (AID 2283488). The procedure, abridged: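 Differentiated human HepaRG cells in serum-free induction medium were exposed in duplicate for 48 h to 8 concentrations (top 100 uM, half-log steps, 0.5% DMSO). DDIT3 mRNA measured by TaqMan qRT-PCR, normalized to ACTB/GAPDH/POLR2A; bidirectional fit versus DMSO.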

Read-out in assay [11]: Pro-epidermal growth factor (Homo sapiens) (UniProt P01133)
Nature of the assay: LTEA_HepaRG_EGF: Life Technologies and Expression Analysis (LTEA) Assay for Epidermal growth factor (EGF) using HepaRG (AID 2283489). The procedure, abridged:
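Concentration-response mRNA assay: HepaRG cells dosed 48 h (max 100 uM, 0.5% DMSO), EGF measured by qRT-PCR and normalized to ACTB/GAPDH/POLR2A.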

Read-out in assay [12]: Early growth response protein 1 (EGR1) transcription factor, EGR1 (gene 1958)
In words: LTEA_HepaRG_EGR1: Life Technologies and Expression Analysis (LTEA) Assay for Early growth response protein 1 (EGR1) transcription factor using HepaRG (AID 2283490). The procedure, abridged: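 Read-out is EGR1 mRNA level by qRT-PCR, normalized to three housekeeping genes and analysed for gain or loss of signal against 0.5% DMSO. Source cells: human HepaRG, treated 48 h at up to 100 uM in half-log dilutions.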

Read-out in assay [13]: Ezrin (EZR), EZR (gene 7430)
Nature of the assay: LTEA_HepaRG_EZR: Life Technologies and Expression Analysis (LTEA) Assay for Ezrin (EZR) using HepaRG (AID 2283491). The procedure, abridged:
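EZR transcript levels came from Fluidigm qRT-PCR and were normalized to three housekeeping genes after 48 h chemical exposure of HepaRG cells. Dosing used an 8-point half-log series with a 100 uM top concentration in 0.5% DMSO, tested in duplicate; both directions were fitted versus vehicle.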

Read-out in assay [14]: Cytochrome P450 3A7 (Homo sapiens) (UniProt P24462)
In words: LTEA_HepaRG_CYP3A7: Life Technologies and Expression Analysis (LTEA) Assay for CYP3A7 using HepaRG (AID 2283492). The procedure, abridged:
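qRT-PCR of CYP3A7 in HepaRG lysates after 48 h treatment; concentration-response (8 points, max 100 uM) analysed bidirectionally relative to 0.5% DMSO controls.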

Cytochrome P450 3A7 (Homo sapiens), sequence (P24462 whole entry, looked up): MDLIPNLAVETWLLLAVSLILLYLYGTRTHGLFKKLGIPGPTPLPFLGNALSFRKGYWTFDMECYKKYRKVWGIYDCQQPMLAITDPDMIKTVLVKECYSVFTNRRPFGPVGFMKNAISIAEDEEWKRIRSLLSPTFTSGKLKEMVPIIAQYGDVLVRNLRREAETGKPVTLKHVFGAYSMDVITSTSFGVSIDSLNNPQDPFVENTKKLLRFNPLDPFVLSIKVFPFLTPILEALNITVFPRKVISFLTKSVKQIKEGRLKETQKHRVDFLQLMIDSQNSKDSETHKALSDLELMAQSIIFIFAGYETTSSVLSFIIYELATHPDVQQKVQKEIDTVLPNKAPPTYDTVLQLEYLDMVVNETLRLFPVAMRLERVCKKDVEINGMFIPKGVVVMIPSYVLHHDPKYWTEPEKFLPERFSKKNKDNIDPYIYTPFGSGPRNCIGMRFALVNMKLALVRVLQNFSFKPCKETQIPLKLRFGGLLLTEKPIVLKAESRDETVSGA
Apoptosis regulator Bcl-2 (Homo sapiens), sequence (P10415 whole entry, looked up): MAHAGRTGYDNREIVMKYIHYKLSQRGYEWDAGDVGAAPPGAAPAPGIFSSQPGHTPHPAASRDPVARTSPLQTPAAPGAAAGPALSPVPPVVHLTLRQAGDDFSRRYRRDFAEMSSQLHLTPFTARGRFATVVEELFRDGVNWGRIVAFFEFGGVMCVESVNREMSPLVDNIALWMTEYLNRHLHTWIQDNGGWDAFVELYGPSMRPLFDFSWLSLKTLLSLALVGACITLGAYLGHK
Caspase-3 (Homo sapiens), sequence (P42574 whole entry, looked up): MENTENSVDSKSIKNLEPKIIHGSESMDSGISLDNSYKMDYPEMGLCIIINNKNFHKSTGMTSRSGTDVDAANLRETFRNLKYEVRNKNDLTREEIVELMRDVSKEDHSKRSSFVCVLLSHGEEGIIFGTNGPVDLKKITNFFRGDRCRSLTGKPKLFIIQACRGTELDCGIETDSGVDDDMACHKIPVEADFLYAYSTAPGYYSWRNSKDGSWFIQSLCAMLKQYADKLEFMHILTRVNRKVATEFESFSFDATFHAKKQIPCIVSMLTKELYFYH
Cytochrome P450 2C19 (Homo sapiens), sequence (P33261 whole entry, looked up): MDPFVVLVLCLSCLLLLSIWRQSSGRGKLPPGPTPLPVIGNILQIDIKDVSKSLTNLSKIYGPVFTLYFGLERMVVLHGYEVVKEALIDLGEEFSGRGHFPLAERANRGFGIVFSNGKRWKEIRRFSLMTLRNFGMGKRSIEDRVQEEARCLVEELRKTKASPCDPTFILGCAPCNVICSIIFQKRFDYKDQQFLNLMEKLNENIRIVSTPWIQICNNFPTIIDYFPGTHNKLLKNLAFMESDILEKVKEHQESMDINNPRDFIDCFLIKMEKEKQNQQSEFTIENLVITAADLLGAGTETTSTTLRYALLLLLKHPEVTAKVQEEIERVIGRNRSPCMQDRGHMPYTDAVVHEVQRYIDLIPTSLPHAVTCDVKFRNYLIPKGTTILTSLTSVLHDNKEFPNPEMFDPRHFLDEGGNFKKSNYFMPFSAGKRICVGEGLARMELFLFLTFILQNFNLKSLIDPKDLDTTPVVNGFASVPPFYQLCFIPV
Cytochrome P450 3A4 (Homo sapiens), sequence (P08684 whole entry, looked up): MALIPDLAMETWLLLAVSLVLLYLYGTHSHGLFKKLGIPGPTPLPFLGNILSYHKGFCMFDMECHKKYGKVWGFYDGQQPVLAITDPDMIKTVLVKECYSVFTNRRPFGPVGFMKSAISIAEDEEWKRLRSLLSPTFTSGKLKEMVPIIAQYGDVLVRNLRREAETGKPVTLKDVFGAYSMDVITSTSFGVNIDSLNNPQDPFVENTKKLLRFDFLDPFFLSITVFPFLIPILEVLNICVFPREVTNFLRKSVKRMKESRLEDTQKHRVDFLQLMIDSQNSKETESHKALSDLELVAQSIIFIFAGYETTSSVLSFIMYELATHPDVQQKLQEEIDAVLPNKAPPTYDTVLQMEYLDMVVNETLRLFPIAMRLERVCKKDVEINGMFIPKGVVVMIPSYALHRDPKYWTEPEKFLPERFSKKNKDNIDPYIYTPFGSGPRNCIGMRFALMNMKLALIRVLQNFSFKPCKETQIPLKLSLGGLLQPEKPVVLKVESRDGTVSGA

As to `COCCOc1cc2cc(C(=O)NC3CCN(C(C)C)CC3)n(CC(=O)Nc3ccc(Cl)cn3)c2cn1`, the AC50 was 45 µM (active) in [1]; 2.12 µM (active) in assay [5]; 70.6 µM (active) in [7]; 66.8 µM (active) in assay [8]; 61.8 µM (active) in the assay with CYP2C8 (gene 1558); 62.2 µM (active) with CYP2C9 (gene 1559). The AC50 with CYP2E1 (gene 1571) was 52.6 µM (active); in the assay with CYP4A11 (gene 1579), 69.7 µM (active); in [9], 45 µM (active); in [14] it was 72 µM (active). The compound was classed as inactive (in assay [2]; in assay [3]; with Caspase-3 (Homo sapiens); in [4]; in assay [6]; in assay [10]). Further, the result in assay [11], in assay [12] and in assay [13] was inactive.

As to `O=C(OC[C@H]1O[C@@H](OC(=O)c2cc(O)c(O)c(OC(=O)c3cc(O)c(O)c(O)c3)c2)[C@H](OC(=O)c2cc(O)c(O)c(OC(=O)c3cc(O)c(O)c(O)c3)c2)[C@@H](OC(=O)c2cc(O)c(O)c(OC(=O)c3cc(O)c(O)c(O)c3)c2)[C@@H]1OC(=O)c1cc(O)c(O)c(OC(=O)c2cc(O)c(O)c(O)c2)c1)c1cc(O)c(O)c(OC(=O)c2cc(O)c(O)c(O)c2)c1`, the AC50 is 6.96 µM (active) in assay [1]; 28.4 µM (active) in assay [2]; 7.63 µM (active) in assay [3]; 9.48 µM (active) in [6]; 10.2 µM (active) in [7]; 15.2 µM (active) in assay [8]. In addition, the AC50 is 15.2 µM (active) with CYP2C8 (gene 1558); 10.4 µM (active) with CYP2C9 (gene 1559); 5.26 µM (active) with CYP2E1 (gene 1571); 10.4 µM (active) with CYP4A11 (gene 1579); 11.3 µM (active) in assay [9]; 4.58 µM (active) in assay [10]. The AC50 in [14] is 8.99 µM (active). Besides, the compound was classed as inactive (with Caspase-3 (Homo sapiens); in assay [4]; in [5]; in assay [11]; in [12]; in assay [13]).
